Results as given in PubChem BioAssay (Tox21).
Where “and” joins values, the source holds several entries; their conditions need not be identical. Equal values may be shown once. Inconclusive results are not listed. Entries that show only a call come without a potency. Calls of active or inactive are those of the source. Unless noted, the call rests on the fitted dose curve; in most records, active means well fitted curve in the direction sought with a large enough effect in the repeat runs; inconclusive means weak or mixed curves; inactive means no such curve, though single readings can be large; an effect the other way counts as inactive or inconclusive.

Experiments:
[1] = qHTS assay for small molecules that induce genotoxicity in human embryonic kidney cells expressing luciferase-tagged ATAD5 (AID 651632); further: nearly all actives have a fitted effect of over 15% in size; further: potency means the concentration at half of the fitted maximal effect
Procedure, shortened: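 Test compounds were delivered by pin tool onto HEK293T reporter cells (2,000/well) expressing ATAD5 fused to luciferase. After 16 hr at 37C, 5% CO2, Amplite was added for 30 min at room temperature and luminescence was measured.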

[2] = qHTS assay for small molecule agonists of the p53 signaling pathway - cell viability (AID 651633; calls by dose curve; further: nearly all actives have a fitted effect of over 30% in size; further: potency means the concentration at half of the fitted maximal effect)
Procedure, shortened: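 p53RE-bla cells were treated with compound for 16 hours at 37 C. Cytotoxicity was then measured as CellTiter-Glo luminescence after 30 min at room temperature.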

[3] = qHTS assay for small molecules that induce genotoxicity in human embryonic kidney cells expressing luciferase-tagged ATAD5 - cell viability (AID 651634; calls by dose curve; further: nearly all actives have a fitted effect of over 25% in size)
Procedure, shortened: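 Quantitative high-throughput format. HEK293T cells expressing ATAD5 fused to luciferase were plated at 2,000 cells/well and treated 15.5 hr with compound versus DMSO. Viability was determined by fluorescent live-cell protease substrate, 30 min at 37C.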

[4] = qHTS assay to test for compound auto fluorescence at 590 nm (red) in HepG2 cells (AID 720674)
Procedure, shortened: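 HepG2 cells, 2,000 per well in MEM with 10% FBS, attached overnight at 37 C, then got 23 nL compound or DMSO. After 1 hr at 37 C, 5% CO2, red fluorescence was read at 540/590 nm against Rose Bengal sodium as reference.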

[5] = qHTS assay to test for compound auto fluorescence at 535 nm (green) in HepG2 cells (AID 720675)
[6] = qHTS assay to test for compound auto fluorescence at 460 nm (blue) in HEK293 cells (AID 720678)
Procedure, shortened: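 HEK293 cells (2,000 per well, medium with 10% dialyzed FBS) attached for 4-5 hr at 37C, then received compound and stood overnight at 37C, 5% CO2. Blue fluorescence was read at Ex/Em 405/460 nm and expressed relative to triamterene.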

[7] = qHTS assay to test for compound auto fluorescence at 590 nm (red) in HEK293 cells (AID 720679)
Procedure, shortened: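 HEK293 cells (2,000/well, medium with 10% dialyzed FBS) attached for 4-5 hr at 37C, received 23 nL compound and were incubated overnight at 37C, 5% CO2. Red fluorescence was then read at 540/590nm Ex/Em, referenced to Rose Bengal sodium.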

[8] = qHTS assay to test for compound auto fluorescence at 535 nm (green) in HEK293 cells (AID 720680)
[9] = qHTS assay to test for compound auto fluorescence at 460 nm (blue) in HEK293 cell free culture (AID 720681); further: potency means the concentration at half of the fitted maximal effect
Procedure, shortened: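 Compounds were added to cell-free DMEM with 10% FBS and fluorescence read directly. The blue channel used 405 nm excitation and 460 nm emission, with triamterene as the reference fluorophore.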

[10] = qHTS assay to test for compound auto fluorescence at 535 nm (green) in HEK293 cell free culture (AID 720682)
Procedure, shortened: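 Steps: dispense DMEM/10% FBS into empty wells; pin in compound or DMSO; measure fluorescence at 485/535 nm. Values are fluorescein equivalents.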

[11] = qHTS assay to test for compound auto fluorescence at 590 nm (red) in HEK293 cell free culture (AID 720683)
Procedure, shortened: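 Cell-free wells of DMEM with 10% FBS received compound, and intrinsic fluorescence was read at excitation/emission 540/590 nm. Values expressed as equivalence to Rose Bengal sodium.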

[12] = qHTS assay to test for compound auto fluorescence at 590 nm (red) in HepG2 cell free culture (AID 720684)
Procedure, shortened: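 Rose Bengal sodium served as the reference for red signal. Test compounds were dispensed into serum-containing MEM (10% FBS) without cells, and plates were read at 540/590 nm.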

[13] = qHTS assay to test for compound auto fluorescence at 460 nm (blue) in HepG2 cell free culture (AID 720685); further: potency means the concentration at half of the fitted maximal effect
Procedure, shortened: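 Cell-free plates of MEM plus 10% FBS received 23 nL compound or DMSO vehicle; blue-channel (405/460 nm) intensity scored against triamterene as reference fluorophore.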

[14] = qHTS assay to test for compound auto fluorescence at 535 nm (green) in HepG2 cell free culture (AID 720686)
[15] = qHTS assay to test for compound auto fluorescence at 460 nm (blue) in HepG2 cells (AID 720687); further: potency means the concentration at half of the fitted maximal effect
Procedure, shortened: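 HepG2 cells in MEM with 10% FBS, attached overnight at 37 C, were exposed to compound or DMSO for 1 hr at 37 C, 5% CO2. Blue fluorescence was read at 405/460 nm, with triamterene as reference fluorophore.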

[16] = qHTS assay for small molecule disruptors of the mitochondrial membrane potential - cell viability (AID 720634; calls by dose curve; further: nearly all actives have a fitted effect of over 20% in size; further: potency means the concentration at half of the fitted maximal effect)
Procedure, shortened: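 Same-well counter-screen: following the MMP dye addition, CellTiter-Glo was added to 1 hr compound-treated HepG2 cells and luminescence read after 30 min at room temperature.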

[17] = qHTS assay for small molecule disruptors of the mitochondrial membrane potential (AID 720635); further: potency means the concentration at half of the fitted maximal effect
Procedure, shortened: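 HepG2 cells exposed to compound 1 hr at 37C, then Mito-MPS dye 30 min. Ratio read of aggregate (540/590 nm) versus monomer (490/535 nm) fluorescence.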

[18] = molecular target: Glucocorticoid receptor (Homo sapiens) (UniProt P04150); assay: qHTS assay to identify small molecule agonists of the glucocorticoid receptor (GR) signaling pathway (AID 720691; active means well fitted activation curve with a large enough effect in the signal ratio in the repeat runs, not every such curve was filed as active; the % refers to the signal ratio); settings: GR-bla HeLa, beta-lactamase reporter ratio, 18 h; activation: at 62.4 µM (top of the series)
Glucocorticoid receptor (Homo sapiens), sequence (P04150 whole entry, looked up): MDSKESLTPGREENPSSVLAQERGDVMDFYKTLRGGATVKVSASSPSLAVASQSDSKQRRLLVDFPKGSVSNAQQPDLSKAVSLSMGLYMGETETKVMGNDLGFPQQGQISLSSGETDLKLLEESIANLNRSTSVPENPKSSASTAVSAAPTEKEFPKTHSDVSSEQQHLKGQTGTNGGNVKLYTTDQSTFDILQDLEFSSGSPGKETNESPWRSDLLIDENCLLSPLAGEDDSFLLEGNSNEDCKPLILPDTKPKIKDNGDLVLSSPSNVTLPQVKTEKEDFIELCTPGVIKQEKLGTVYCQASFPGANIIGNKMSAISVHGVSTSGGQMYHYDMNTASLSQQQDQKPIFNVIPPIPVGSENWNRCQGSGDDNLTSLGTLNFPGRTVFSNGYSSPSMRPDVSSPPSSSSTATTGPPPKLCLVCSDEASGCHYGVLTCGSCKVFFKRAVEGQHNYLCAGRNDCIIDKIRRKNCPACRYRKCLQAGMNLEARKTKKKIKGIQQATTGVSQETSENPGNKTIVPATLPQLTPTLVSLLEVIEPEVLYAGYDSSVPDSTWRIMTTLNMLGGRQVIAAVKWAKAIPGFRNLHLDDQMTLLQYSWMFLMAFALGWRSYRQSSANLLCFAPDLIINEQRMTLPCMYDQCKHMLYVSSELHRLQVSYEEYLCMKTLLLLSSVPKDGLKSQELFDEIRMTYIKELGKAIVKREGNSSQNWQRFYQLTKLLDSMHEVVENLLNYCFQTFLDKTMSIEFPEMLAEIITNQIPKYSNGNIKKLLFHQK
Procedure, shortened: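 A HeLa cervical cancer line expressing GR and a glucocorticoid response element-driven beta-lactamase gene is treated with compounds for 18 h; LiveBLAzer B/G FRET substrate is then applied and fluorescence read.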

[19] = molecular target: Glucocorticoid receptor (Homo sapiens) (UniProt P04150); assay: qHTS assay to identify small molecule antagonists of the glucocorticoid receptor (GR) signaling pathway (AID 720692; active means well fitted inhibition curve with a large enough effect in the signal ratio in the repeat runs, not every such curve was filed as active; the % refers to the signal ratio; further: potency means the concentration at half of the fitted maximal effect)
Procedure, shortened: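 GRE-bla HeLa line, dex-stimulated (5 nM final). Compound exposure 18 h, 37 C. Beta-lactamase FRET read after 2 h RT substrate.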
Tags describe the fitted curve by direction and shape or compound fluorescence and quenching.

| Structure (SMILES) | Potency [1] | Potency [2] | Potency [3] | outcome [4] | Potency [5] | Potency [6] | outcome [7] | outcome [8] | Potency [9] | outcome [10] | outcome [11] | outcome [12] | Potency [13] | Potency [14] | Potency [15] | Potency [16] | Potency [17] | Potency [18] | Potency [19] |
| --- | --- | --- | --- | --- | --- | --- | --- | --- | --- | --- | --- | --- | --- | --- | --- | --- | --- | --- | --- |
| c1ccc2cc3c4ccccc4c4ccccc4c3cc2c1 | inactive | inactive | inactive | inactive | inactive | inactive | inactive | inactive | inactive | inactive | inactive | inactive | inactive | inactive | inactive |  |  |  |  |
| O=C1CCC(c2ccc(-n3ccnc3)cc2)=NN1 | inactive | inactive | inactive | inactive | inactive | inactive | inactive | inactive | inactive | inactive | inactive | inactive | inactive | inactive | inactive | inactive | inactive | inactive |  |
| CCCCCCCCCCCCN1CCCC1=O | inactive | 61.1 µM (active) | inactive | inactive | inactive | inactive | inactive | inactive | inactive | inactive | inactive | inactive | inactive | inactive | inactive | inactive | 68.6 µM (active) |  |  |
| COc1cc2c(cc1OC)[C@@H](Cc1cc(OC)c(OC)c(OC)c1)[N+](C)(CCCOC(=O)CC/C=C/CCC(=O)OCCC[N+]1(C)CCc3cc(OC)c(OC)cc3[C@H]1Cc1cc(OC)c(OC)c(OC)c1)CC2 (stereo not given in full) | inactive | inactive | inactive | inactive | inactive | inactive | inactive | inactive | inactive |  | inactive | inactive | inactive | inactive | inactive | inactive |  |  |  |
| CCCCCCCC[N+](C)(C)CCCCCCCC | inactive | inactive | inactive | inactive | inactive | inactive | inactive | inactive | inactive | inactive | inactive | inactive | inactive | inactive | inactive | inactive | 21.1 µM (active) and 23.7 µM (active) | inactive |  |
| CCCCC/C=C\C=C\C(=O)OCC | inactive | 56.8 µM (active) | inactive | inactive | inactive | inactive | inactive | inactive | inactive | inactive | inactive | inactive | inactive | inactive | inactive |  | 71.5 µM (active) | inactive | 45.5 µM (active) |
| CCCCCCCC1CCC(=O)O1 (stereo not given) |  |  |  | inactive | inactive | inactive | inactive | inactive | inactive | inactive | inactive | inactive | inactive | inactive | inactive |  |  |  |  |
| C(=C\c1ccncc1)/c1ccccc1 | 23.7 µM (active) |  | inactive | inactive | inactive | inactive | inactive | inactive | inactive | inactive | inactive | inactive | inactive | inactive | inactive | inactive | 3.76 µM (active) and 10.6 µM (active) | inactive | inactive |
| NCc1cccc(C2CCN(C(=O)c3ccc(C#Cc4ccccc4F)o3)CC2)c1 | inactive | 61.1 µM (active) |  | inactive | inactive | inactive | inactive | inactive | inactive | inactive | inactive | inactive | inactive | inactive | inactive | inactive | inactive |  |  |
| Cc1ccc2nc(-c3ccc(N)cc3)sc2c1S(=O)(=O)O | 0.85 µM (active) | inactive | inactive | inactive | inactive |  | inactive | inactive | 15.8 µM (active) | inactive | inactive | inactive | 25.1 µM [fluorescent] (active) | inactive | 22.4 µM [fluorescent] (active) |  |  | inactive | inactive |
| CCCCC[C@H](O)/C=C/[C@@H]1[C@@H](C/C=C\CCCC(=O)O)[C@@H](O)C[C@H]1O | inactive |  |  | inactive | inactive | inactive |  | inactive |  | inactive | inactive | inactive | inactive | inactive | inactive | inactive | inactive | inactive |  |
| CS(=O)(=O)c1ccc([C@@H](CC2CCCC2)C(=O)Nc2cnccn2)cc1Cl |  |  |  | inactive | inactive | inactive | inactive | inactive |  |  | inactive | inactive | inactive | inactive | inactive | 34.4 µM (active) | 61.1 µM (active) |  |  |
| CNCCC=C1c2ccccc2CCc2ccccc21 |  | inactive |  | inactive | inactive | inactive | inactive | inactive | inactive | inactive | inactive | inactive | inactive | inactive | inactive | inactive |  |  | inactive |
| COc1c(Br)cc(Br)c(C)c1Br | inactive | inactive | inactive | inactive | inactive | inactive | inactive | inactive | inactive | inactive | inactive | inactive | inactive | inactive | inactive |  |  | inactive |  |
